Measurements published in PubChem BioAssay (EPA / NIEHS).
Inconclusive results are not listed. The source made the active and inactive calls. How the source made its calls: active means hit-call score of the fitted dose curve at least 0.9, where 1 is the maximum; inconclusive means response in the unintended direction; inactive means score below 0.9.

Biological target: bovine Estrogen Receptor (ER), ESR1 (gene 407238) (UniProt P49884)
Experiment: NVS_NR_bER: NovaScreen (NVS) Nuclear Receptor Binding Assay for bovine Estrogen Receptor (ER) (AID 2283345);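 further: actives lower the bound radioligand count which means they displace the ER ligand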
In short: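 Scintillation counting of displaced radioligand gave the readout; bovine uterine membrane extract supplied the receptor. Measured 18 h post-dose, normalized to DMSO baseline. Single 25 uM duplicate screen preceded concentration-response follow-up.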

Chain of bovine Estrogen Receptor (ER), ESR1 (gene 407238) (P49884 whole entry, looked up): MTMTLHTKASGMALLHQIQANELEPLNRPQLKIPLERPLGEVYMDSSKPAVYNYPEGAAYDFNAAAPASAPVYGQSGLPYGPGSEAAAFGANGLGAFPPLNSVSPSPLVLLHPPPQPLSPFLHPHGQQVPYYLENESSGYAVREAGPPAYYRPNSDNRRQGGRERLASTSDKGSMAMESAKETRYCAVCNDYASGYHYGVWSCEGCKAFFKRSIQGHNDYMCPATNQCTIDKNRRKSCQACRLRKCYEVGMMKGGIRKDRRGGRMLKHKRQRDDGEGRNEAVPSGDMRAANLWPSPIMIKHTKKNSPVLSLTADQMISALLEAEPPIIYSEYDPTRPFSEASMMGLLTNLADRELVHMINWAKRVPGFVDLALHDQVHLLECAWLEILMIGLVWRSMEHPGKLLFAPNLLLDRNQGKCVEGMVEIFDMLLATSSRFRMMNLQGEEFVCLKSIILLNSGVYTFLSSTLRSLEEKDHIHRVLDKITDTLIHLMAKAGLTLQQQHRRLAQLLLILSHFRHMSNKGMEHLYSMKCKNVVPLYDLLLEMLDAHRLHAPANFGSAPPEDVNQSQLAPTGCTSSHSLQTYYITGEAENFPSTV

Row | SMILES | outcome
1 | c1nc[nH]n1 | inactive
2 | O=[N+]([O-])c1ccccc1 | inactive
3 | CCNc1nc(Cl)nc(NC(C)(C)C)n1 | inactive
4 | OCC1CO1 (centres undefined) | inactive
5 | Nc1ccc(Cl)cc1 | inactive
6 | CCCCOCC1CO1 (centres undefined) | inactive

Biological target: chimpanzee Androgen Receptor (AR), AR (gene 747460) (UniProt O97775)
Sequence (O97775 whole entry, looked up): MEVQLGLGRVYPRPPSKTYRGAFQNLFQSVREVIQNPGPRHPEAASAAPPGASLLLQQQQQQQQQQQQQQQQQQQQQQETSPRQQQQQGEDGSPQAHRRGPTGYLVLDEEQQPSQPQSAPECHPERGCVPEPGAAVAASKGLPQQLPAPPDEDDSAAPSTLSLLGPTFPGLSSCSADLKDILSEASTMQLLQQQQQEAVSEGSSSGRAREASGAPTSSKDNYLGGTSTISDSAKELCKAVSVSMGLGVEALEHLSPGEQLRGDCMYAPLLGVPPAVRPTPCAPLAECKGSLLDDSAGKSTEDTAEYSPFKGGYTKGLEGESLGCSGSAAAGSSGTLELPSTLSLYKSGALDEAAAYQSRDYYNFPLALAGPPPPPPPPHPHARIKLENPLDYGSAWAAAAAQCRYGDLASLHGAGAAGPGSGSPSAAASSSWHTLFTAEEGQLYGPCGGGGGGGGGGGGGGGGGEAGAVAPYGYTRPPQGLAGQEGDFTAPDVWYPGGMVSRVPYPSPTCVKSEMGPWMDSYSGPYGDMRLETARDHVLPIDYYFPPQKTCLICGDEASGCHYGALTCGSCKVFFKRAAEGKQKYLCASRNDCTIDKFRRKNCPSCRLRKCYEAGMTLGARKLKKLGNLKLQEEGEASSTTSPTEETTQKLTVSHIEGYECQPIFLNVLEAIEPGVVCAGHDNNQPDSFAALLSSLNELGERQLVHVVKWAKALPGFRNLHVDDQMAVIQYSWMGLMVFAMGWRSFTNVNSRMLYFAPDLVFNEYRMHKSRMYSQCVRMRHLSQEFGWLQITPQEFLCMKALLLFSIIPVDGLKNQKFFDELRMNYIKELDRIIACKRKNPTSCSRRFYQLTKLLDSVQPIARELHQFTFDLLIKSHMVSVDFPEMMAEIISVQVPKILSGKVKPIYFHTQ
Experiment: NVS_NR_cAR: NovaScreen (NVS) Nuclear Receptor Binding Assay for chimpanzee Androgen Receptor (AR) (AID 2283346);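 further: radioligand displacement from AR measured by scintillation counting in a cell-free assay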
In short: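 Cell-free radioligand displacement using receptor protein extracted from Sf9/Sf21 cells; bound radioligand measured by scintillation counting 72 hours after chemical dosing. Loss of signal versus DMSO baseline indicates binding; primary screen single-concentration in duplicate at 25 uM, actives followed in concentration series.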

Row | SMILES | outcome
7 | O=C(O)CF | inactive
8 | O=NN1CCCC1 | inactive
9 | O=S1(=O)OCC2C(CO1)C1(Cl)C(Cl)=C(Cl)C2(Cl)C1(Cl)Cl (centres undefined) | inactive

Biological target: Estrogen receptor (Homo sapiens) (UniProt P03372)
Sequence (P03372 whole entry, looked up): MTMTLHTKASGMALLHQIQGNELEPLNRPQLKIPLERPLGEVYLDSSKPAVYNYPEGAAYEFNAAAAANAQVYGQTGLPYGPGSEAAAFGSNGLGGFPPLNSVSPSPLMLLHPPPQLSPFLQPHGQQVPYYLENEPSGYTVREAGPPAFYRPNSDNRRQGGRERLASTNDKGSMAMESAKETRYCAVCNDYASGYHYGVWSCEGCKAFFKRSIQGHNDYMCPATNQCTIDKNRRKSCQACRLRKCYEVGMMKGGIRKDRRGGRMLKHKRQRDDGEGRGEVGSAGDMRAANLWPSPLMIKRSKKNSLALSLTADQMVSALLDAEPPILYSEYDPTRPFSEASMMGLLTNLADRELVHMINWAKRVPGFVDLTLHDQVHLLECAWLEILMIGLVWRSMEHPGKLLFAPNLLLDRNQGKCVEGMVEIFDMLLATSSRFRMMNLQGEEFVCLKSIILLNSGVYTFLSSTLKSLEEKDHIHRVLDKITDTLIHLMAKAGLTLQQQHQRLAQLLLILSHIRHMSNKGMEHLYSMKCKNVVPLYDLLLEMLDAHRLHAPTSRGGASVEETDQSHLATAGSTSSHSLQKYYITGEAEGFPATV
Experiment: NVS_NR_hER: NovaScreen (NVS) Nuclear Receptor Binding Assay for human Estrogen Receptor (ER) (AID 2283348)
In short: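 Radiodetection of ligand displacement in a lysate-based, cell-free format using MCF7 extracts, read at 18 hours. Duplicate 25 uM primary testing, then concentration series for actives.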

Row | SMILES | outcome | AC50
10 | COCCOCCO | inactive | 
11 | [N-]=[N+]=[N-] | inactive | 
12 | CCCCN(CC)C(=O)SCCC |  | 3.02 µM (active)

Biological target: Estrogen receptor (Homo sapiens) (UniProt P03372)
Experiment: OT_ER_ERaERa_1440: Odyssey Thera (OT) 24-hour HEK293T Protein-Complementation Assay for Estrogen Receptor-alpha/-alpha Homodimer (AID 2283349);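 further: hits raise fluorescence above DMSO for agonists and antagonists alike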
In short: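 Stably transfected HEK293T; ERα LBD homodimer PCA. 24 h dosing, fluorescence intensity read, gain-of-signal vs DMSO.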

Row | SMILES | outcome
13 | COCCOCCO | inactive
14 | CCNc1nc(Cl)nc(NC(C)(C)C)n1 | inactive
15 | O=C(O)CF | inactive
16 | O=C(O)C1C(C(=O)O)C2(Cl)C(Cl)=C(Cl)C1(Cl)C2(Cl)Cl (centres undefined) | inactive
17 | CCCCN(CC)C(=O)SCCC | inactive
18 | CN(C)C(=O)Cl | inactive
19 | CCOc1ccc(C(C)(C)COCc2cccc(Oc3ccccc3)c2)cc1 | inactive
20 | OCC1CO1 (centres undefined) | inactive
21 | Nc1ccc(Cl)cc1 | inactive
22 | COC(N)=O | inactive
23 | CC(Cc1ccc(OCC(=O)O)cc1)NCC(O)c1csc(C(F)(F)F)n1 (centres undefined) | inactive
24 | CCCCOCC1CO1 (centres undefined) | inactive
